For assay [1], the system named is Vero E6 infected with SARS-CoV-2. In words: morphology score (similarity to uninfected cells); higher = more like uninfected cells. Particulars: 24 h.
For assay [2] the test system is unchanged. In words: SARS-CoV-2 infection rate relative to infected DMSO; higher = more infection, active = 60 or less. As to conditions: 24 h.

Regarding `COc1cc(N2CCC(N)CC2)ccc1Nc1ncc(Cl)c(-c2c[nH]c3ccccc23)n1` (0.833333 µM), the morphology score in assay [1] turned out to be 0.205. For the same compound, the SARS-CoV-2 infection rate in assay [2] is 102% (inactive).
The matching figures for `CC1Nc2ccc(Cl)cc2S(=O)(=O)N1` (stereo not drawn) (10 µM): 0.135 and 100% (inactive).
The matching figures for `Cn1cc(-c2ccc(F)c(C(F)(F)F)c2)nc1C1CCN(c2ncnc3[nH]ncc23)CC1` (10 µM): 0.119 and 110% (inactive).
Taken in the same sequence, the figures for `CN(C)C(=N)NC(=N)N` [metformin] (10 µM) were -0.00931 and 108% (inactive).
`COc1cccc2c1C(=O)c1c(O)c3c(c(O)c1C2=O)C[C@@](O)(C(=O)CO)C[C@@H]3O[C@H]1C[C@H](N2CCO[C@H](OC)C2)[C@H](O)[C@H](C)O1` [nemorubicin] (0.833333 µM) showed a morphology score in assay [1] of 0.0228. In addition, the SARS-CoV-2 infection rate in assay [2] was 108% (inactive).
Taken in the same sequence, the figures for `CN1CC(O)C2=C/C(=N/NC(N)=O)C(=O)C=C21` (stereo not drawn) [carbazochrome] (10 µM) were 0.0013 and 113% (inactive).
The matching figures for `O=C1c2ccccc2C(=O)c2ccccc21` [anthraquinone] (10 µM): 0.166 and 103% (inactive).
Taken in the same sequence, the figures for `c1ccc(Cn2c(N3CCNCC3)nc3ccccc32)cc1` [lerisetron] (10 µM) were 0.0474 and 100% (inactive).
`CCc1cc(-c2[nH]nc(C)c2-c2ccc3c(c2)OCCO3)c(O)cc1O` (0.833333 µM): in assay [1], the morphology score came to 0.075. Further, the SARS-CoV-2 infection rate in assay [2] is 114% (inactive).
The matching figures for `COc1ccc(CNC(=O)c2cc(-c3cncc(C)c3)ncc2-c2nccs2)nc1OC` (10 µM): -0.0112 and 100% (inactive).
The matching figures for `O=C1/C(=C/c2ccccc2)C[C@@]2(O)[C@H]3Cc4ccc(O)c5c4[C@@]2(CCN3CC2CC2)[C@H]1O5` (0.833333 µM): 0.732 and 23.5% (active).
Taken in the same sequence, the figures for `C/C(=N\c1ccccc1N)c1c(C)cc(=O)n(O)c1O` (10 µM) were -0.169 and 107% (inactive).
`O=C(O)c1nn(Cc2ccc(Cl)cc2Cl)c2ccccc12` [lonidamine] (10 µM) registered a morphology score in assay [1] of 0.0313. The SARS-CoV-2 infection rate in assay [2] is 110% (inactive).
Taken in the same sequence, the figures for `C[C@]12C=CC(=O)C=C1CC[C@@H]1[C@@H]2C(=O)C[C@@]2(C)[C@H]1CC[C@]2(O)C(=O)CO` [prednisone] (10 µM) were -0.177 and 108% (inactive).
In assay [1], `NS(=O)(=O)c1cc2c(cc1Cl)N=C(CSCc1ccccc1)NS2(=O)=O` [benzthiazide] (10 µM) returned a morphology score of -0.187. Further, in assay [2], the SARS-CoV-2 infection rate is 116% (inactive).
Taken in the same sequence, the figures for `CCCCCCCCCCCCCCCCCCCCCC(=O)O` (10 µM) were 0.0564 and 108% (inactive).
Taken in the same sequence, the figures for `CCCN(C/C=C/I)[C@H]1CCc2ccc(O)cc2C1` [7-hydroxy-PIPAT] (10 µM) were -0.0984 and 118% (inactive).
Take `CCCCCCCCC(=O)N[C@H](CN1CCCC1)[C@H](O)c1ccc2c(c1)OCCO2` (10 µM): the morphology score in assay [1] turned out to be 0.393. In addition, the SARS-CoV-2 infection rate in assay [2] was 71.5% (inactive).
Taken in the same sequence, the figures for `N[C@@H](Cc1ccc(O)cc1)C(=O)O` [plovamer-acetate] (10 µM) were 0.0812 and 108% (inactive).
Taken in the same sequence, the figures for `Cc1ccc2c(Cl)cc(Cl)c(O)c2n1` [chlorquinaldol] (10 µM) were 0.0549 and 99% (inactive).
For `C=C1CC[C@H](O)C/C1=C/C=C1\CCC[C@]2(C)[C@@H]([C@H](C)CCCC(C)C)CC[C@@H]12` [cholecalciferol] (10 µM), in assay [1], the morphology score is -0.0066. The SARS-CoV-2 infection rate in assay [2] was 96.5% (inactive).
Taken in the same sequence, the figures for `NC(=O)N/N=C/c1ccc([N+](=O)[O-])o1` [nitrofurazone] (10 µM) were 0.187 and 105% (inactive).
The compound `CCN(CC)CCOc1ccc(Cc2ccccc2)cc1` (10 µM) had a morphology score in assay [1] of 0.39. Besides, in assay [2], the SARS-CoV-2 infection rate is 71% (inactive).
`Clc1ccc(C(Cn2ccnc2)OCc2csc3c(Cl)cccc23)c(Cl)c1` (stereo not drawn) [sertaconazole] (10 µM) gave a morphology score in assay [1] of 0.201. Besides, in assay [2], the SARS-CoV-2 infection rate is 104% (inactive).

These data come from the supplement of paper PMC13380429.
